Rows were chosen to be rich in hits. Some 9.2% of all compounds tested hit in one or more screens of this group.
Rab9 promoter act: qHTS Assay for Rab9 Promoter Activators | Huh7 Rab9 promoter-luciferase reporter, luminescence, 24 h | Potency, µM (highest dose often 9.22 µM), most hits filed as activators | 2.8% of 320,000 active; also: nearly all actives have a fitted effect of over 60% in size
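Cells were plated at 1500 per well in reduced-serum medium with 10% FBS and left 2 h. Compound in DMSO was then added for 24 h at 37 °C. Reporter signal was read by luminescence after 10 min with luciferase detection reagent.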
ELG1 genotox: qHTS screen for small molecules that induce genotoxicity in human embryonic kidney (HEK293T) cells expressing luciferase-tagged ELG1; Potency, µM (series often up to 46 µM), actives largely listed as activators; HEK293T ELG1-luciferase reporter, luminescence, 16 h; 1.3% of 330,000 active; also: nearly all actives have a fitted effect of over 60% in size
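DMSO vehicle served as control against compound-treated ELG1-luciferase HEK293T cells; exposure lasted 16 hr at 37 °C and 5% CO2, followed by ONE-Glo luminescence detection after 30 min.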
NPC1 promoter act: qHTS Assay for NPC1 Promoter Activators | Potency, µM (titrated, usually from 9.22 µM), most hits filed as activators | AID 485313, 2010 | Huh7 NPC1 promoter luciferase reporter, 24 h | 2.4% of 320,000 active; also: nearly all actives have a fitted effect of over 60% in size
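Readout is luciferase luminescence, reflecting NPC1 promoter activation in stably transfected Huh7 cells after 24 h compound exposure at 37 °C in reduced-serum medium with 10% FBS.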
FLuc modulator: qHTS profiling assay for firefly luciferase inhibitor/activator using purifed enzyme and Km concentrations of substrates (counterscreen for miR-21 project) | Luciferin 4-monooxygenase (Photinus pyralis), P08659 | purified FLuc, Km substrates, luminescence inhibition | Potency, µM (doses to about 57.5 µM), most hits filed as inhibitors | 6.9% of 360,000 active | AID 588342, 2011; also: nearly all actives have a fitted effect of over 55% in size
Target sequence (P08659 whole entry, looked up): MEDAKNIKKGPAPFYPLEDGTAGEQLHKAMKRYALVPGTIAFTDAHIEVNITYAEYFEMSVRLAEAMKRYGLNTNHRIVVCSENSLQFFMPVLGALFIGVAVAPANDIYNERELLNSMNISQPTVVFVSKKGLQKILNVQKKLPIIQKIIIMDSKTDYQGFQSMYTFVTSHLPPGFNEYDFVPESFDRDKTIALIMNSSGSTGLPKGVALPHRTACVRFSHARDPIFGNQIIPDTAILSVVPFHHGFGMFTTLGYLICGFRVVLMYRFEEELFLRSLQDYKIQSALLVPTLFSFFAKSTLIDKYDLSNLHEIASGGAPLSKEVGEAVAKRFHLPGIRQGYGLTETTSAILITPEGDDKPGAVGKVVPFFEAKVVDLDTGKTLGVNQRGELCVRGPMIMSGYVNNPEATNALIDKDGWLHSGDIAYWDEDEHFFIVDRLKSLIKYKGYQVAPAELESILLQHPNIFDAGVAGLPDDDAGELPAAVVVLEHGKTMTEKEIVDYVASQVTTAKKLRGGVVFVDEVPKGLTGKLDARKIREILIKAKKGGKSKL
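Purified P. pyralis luciferase, 10 nM final, with Km-level 10 uM D-luciferin and 10 uM ATP in 50 mM Tris acetate pH 7.5, 10 mM Mg acetate, 0.01% Tween-20, 0.05% BSA; 6-point qHTS titration about 60 µM downward; luminescence read.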
ELG1 repair inh: qHTS screen for small molecules that inhibit ELG1-dependent DNA repair in human embryonic kidney (HEK293T) cells expressing luciferase-tagged ELG1. HEK293T ELG1-luciferase reporter, luminescence, 16 h; DNA damage induced by 5-fluorouridine. Potency, µM (highest dose often 46.1 µM), hits mostly inhibitors. 2.3% of 330,000 active; also: nearly all actives have a fitted effect of over 55% in size
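In this reporter screen, reduction of luminescence relative to DMSO vehicle indicated activity. Compounds and 5-fluorouridine were added together to 2,000 cells per well, incubated for 16 hr at 37 °C, then developed with ONE-Glo.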
SMN2 splice up: qHTS Assay for Enhancers of SMN2 Splice Variant Expression. HEK293 SMN2-luciferase splicing reporter, luminescence, 30-36 h. Potency, µM (highest dose often 46.1 µM), most hits filed as activators. 2.8% of 210,000 active; also: nearly all actives have a fitted effect of over 55% in size
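qHTS luciferase splicing reporter: luminescence rises when SMN2 exon 7 is included in transfected HEK293 cells. Compound exposure lasted 30-36 h at 37C, with 4.5 mM final sodium butyrate as control, followed by a ONE-Glo read.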
Of the large screens only hits and unclear results are named; the others gave an inactive call. Calls follow the shape of the dose curve; as a rule, active = well fitted curve in the direction sought with a large enough effect; inconclusive = small, poorly fitted or top-dose-only effect, or another doubt; inactive = no such curve, though single readings can be large; an effect the other way counts as inactive or inconclusive.

COc1ccc(CNC(=O)Cn2c(=O)nc(-c3ccccc3)c3cc(Cl)ccc32)cc1OC	none (no result: Rab9 promoter act, ELG1 genotox, NPC1 promoter act, ELG1 repair inh, SMN2 splice up)
Cc1cccc(NCc2nc3ccccc3n2Cc2ccccc2)c1	FLuc modulator 24µM, ELG1 repair inh inconclusive
CNC(=S)N/N=C/c1ccc(-c2cccc(C(=O)O)c2)o1	Rab9 promoter act 2.8µM, ELG1 genotox inconclusive, NPC1 promoter act 2.2µM, FLuc modulator 6.7µM, ELG1 repair inh inconclusive (no result: SMN2 splice up)
COc1ccc(SCCN2CC[C@@H](C(C)(C)C)CCC2=O)cc1	FLuc modulator inconclusive, ELG1 repair inh inconclusive (no result: SMN2 splice up)
Cc1ccc(NCc2nc3ccccc3n2C)c(C)c1	Rab9 promoter act 0.71µM, ELG1 genotox 1µM, NPC1 promoter act 0.63µM, FLuc modulator 0.34µM, ELG1 repair inh inconclusive (no result: SMN2 splice up)
CC1C/C(=C/c2ccco2)C(=O)/C(=C/c2ccco2)C1 (stereo unspecified)	ELG1 genotox inconclusive, FLuc modulator inconclusive
CCOc1cccc(C(=O)NC(=S)Nc2cccnc2)c1	FLuc modulator inconclusive, ELG1 repair inh inconclusive
COc1cc(C=O)ccc1OCCCOc1ccccc1[N+](=O)[O-]	ELG1 genotox inconclusive, FLuc modulator inconclusive, ELG1 repair inh inconclusive, SMN2 splice up inconclusive
CCCCNC(=O)Cn1c(=O)c2c(ncn2CC)n(Cc2ccccc2)c1=O	none (no result: SMN2 splice up)
COc1ccc(-c2cc(=O)oc3cc(O)ccc23)cc1	ELG1 repair inh inconclusive (no result: SMN2 splice up)
C/C(=N\Nc1nnc2c3ccccc3n(C)c2n1)c1ccc(C)o1	FLuc modulator 17µM, ELG1 repair inh 16µM
Cc1c(NC(=O)c2ccc3nsnc3c2)cccc1[N+](=O)[O-]	none (no result: SMN2 splice up)
CN(Cc1nccs1)C(=O)c1ccc2nc(Cc3ccccc3F)oc2c1	ELG1 repair inh inconclusive (no result: SMN2 splice up)
CCC(C)[C@H](NC(=O)C1CCN(C(=O)[C@H](Cc2ccccc2)NS(=O)(=O)c2ccc(C)cc2)CC1)C(=O)O (stereo partly specified)	none (no result: SMN2 splice up)
CCc1ccc(NC(=O)COc2coc(CN3CCN(c4ccccc4)CC3)cc2=O)cc1	none (no result: SMN2 splice up)
N#Cc1ccccc1CSc1nnc(-c2ccccc2)o1	FLuc modulator 3.8µM, SMN2 splice up 11µM (no result: Rab9 promoter act, ELG1 genotox, NPC1 promoter act, ELG1 repair inh)
O=C1CCN(Cc2ccccc2)CCN1CCSc1ccccc1	Rab9 promoter act 4.47µM, ELG1 genotox inconclusive, NPC1 promoter act inconclusive, FLuc modulator 13.5µM, ELG1 repair inh inconclusive (no result: SMN2 splice up)
Cc1cccc2c1[nH]c1nc(N/N=C\c3ccco3)nnc12	none
N#Cc1cc([N+](=O)[O-])ccc1NC(=O)COC(=O)C12CC3CC(CC(C3)C1)C2	ELG1 repair inh 10µM (no result: SMN2 splice up)
C/C(=C\C(=O)c1ccc(C)o1)Nc1ccc2c(c1)OCO2	Rab9 promoter act 2.2µM, ELG1 genotox inconclusive, NPC1 promoter act 2.8µM, FLuc modulator 4.8µM, ELG1 repair inh inconclusive
CC(NC(=O)c1ccc2c(c1)CCN2S(=O)(=O)c1ccc(Cl)cc1)c1ccccc1 (stereo unspecified)	none (no result: Rab9 promoter act, ELG1 genotox, NPC1 promoter act, ELG1 repair inh)
Cc1cc(Cl)cc2sc(NC(=O)C3CC3)nc12	ELG1 repair inh inconclusive (no result: SMN2 splice up)
CCn1c(SCC(=O)N/N=C/C(C)=C/c2ccco2)nnc1-c1ccccc1	FLuc modulator 15.1µM
CCN(C(=O)CSc1nc2ccccc2nc1Cc1cccc(OC)c1)c1cccc(C)c1	none (no result: Rab9 promoter act, ELG1 genotox, NPC1 promoter act, ELG1 repair inh, SMN2 splice up)
CCOc1ccc(NC(=O)N2CCC(c3ccc(C)cc3)C2)cc1 (stereo unspecified)	none
O=C(Nc1ccccc1)N1CCC(c2ccccc2)C1 (stereo unspecified)	Rab9 promoter act 1.8µM, ELG1 genotox inconclusive, NPC1 promoter act 1.6µM, FLuc modulator 12µM, ELG1 repair inh inconclusive, SMN2 splice up 18µM
C=CCNC(=O)C1CCN(c2cc(C)nc(-c3ccccc3)n2)CC1	none
COc1ccc(Nc2nc3ccccc3s2)cc1	Rab9 promoter act 1.41µM, ELG1 genotox inconclusive, NPC1 promoter act 2.51µM, FLuc modulator 5.36µM, ELG1 repair inh inconclusive, SMN2 splice up 10µM
C#CCN1C(=O)S/C(=C\c2ccc(-c3ccc(Cl)c(C(=O)O)c3)o2)C1=O	Rab9 promoter act 1.78µM, ELG1 genotox 16.4µM, NPC1 promoter act 0.794µM, FLuc modulator 10.7µM, ELG1 repair inh inconclusive (no result: SMN2 splice up)
Cc1ccc(C2/C(=C(\O)c3cnn(-c4ccccc4)c3C)C(=O)C(=O)N2CCN(C)C)o1 (stereo unspecified)	Rab9 promoter act inconclusive, NPC1 promoter act inconclusive
CCN(CC)CCCNC(=S)N(Cc1cccnc1)Cc1cc2cc(C)ccc2[nH]c1=O	none (no result: SMN2 splice up)
c1ccc(CCC2CCCCN2Cc2nc(-c3ccc4c(c3)OCO4)no2)nc1 (stereo unspecified)	ELG1 repair inh inconclusive (no result: SMN2 splice up)

Screening results (PubChem BioAssay)
